ELG1 genotoxic: qHTS screen for small molecules that induce genotoxicity in human embryonic kidney (HEK293T) cells expressing luciferase-tagged ELG1; HEK293T ELG1-luciferase reporter, luminescence, 16 h; Potency, µM (highest dose often 46 µM), without a hit: at the top dose activity change, positive = activation, hits mostly activators; 1.3% of 330,000 active; AID 504466, 2011; also: % of control where 0% means no effect; nearly all actives have a fitted effect of over 60% in size
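Screening used a luciferase reporter fused to human ELG1 in HEK293T cells. Luminescence was read on a CCD plate imager after 16 hr exposure and 30 min ONE-Glo incubation.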
ELG1 repair inh: qHTS screen for small molecules that inhibit ELG1-dependent DNA repair in human embryonic kidney (HEK293T) cells expressing luciferase-tagged ELG1; HEK293T ELG1-luciferase reporter, luminescence, 16 h; DNA damage induced by 5-fluorouridine; Potency, µM (highest dose often 46.1 µM), without a hit: at the highest dose activity change, negative = inhibition, usual class: inhibitors; 2.3% of 330,000 active; also: % is scaled to controls: 0 for no effect and ±100 for the full control effect; nearly all actives have a fitted effect of over 55% in size
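Step one: seed 2,000 cells per well. Step two: pin-transfer compound or DMSO alongside 5-fluorouridine. Step three: incubate 16 hr, 37 °C, 5% CO2. Step four: add ONE-Glo, wait 30 min, read luminescence.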
SMN2 splice enh: qHTS Assay for Enhancers of SMN2 Splice Variant Expression; HEK293 SMN2-luciferase splicing reporter, luminescence, 30-36 h; Potency, µM (series often up to 46.1 µM), without a hit: at the highest dose activity change, positive = activation, most hits filed as activators; 2.8% of 210,000 active; also: % of control where 0% means no effect; nearly all actives have a fitted effect of over 55% in size
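HEK293 cells carry an SMN2 minigene-luciferase reporter in which exon 7 inclusion puts luciferase in frame. Cells were seeded at 2000 cells/well, attached for 10-12 hours, then exposed to compounds for 30-36 hours at 37C before ONE-Glo luminescence.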
NPC1 promoter act: qHTS Assay for NPC1 Promoter Activators. 2.4% of 320,000 active. Potency, µM (top dose mostly 9.22 µM), for the others: at the top dose activation, most hits filed as activators. AID 485313, 2010. Huh7 NPC1 promoter luciferase reporter, 24 h; also: % of control where 0% means no effect; nearly all actives have a fitted effect of over 60% in size
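Luciferase expression driven by the NPC1 promoter was measured in stably transfected Huh7 cells after a 24 h compound incubation, using a luciferase reagent and a luminescence read.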
Rab9 promoter act: qHTS Assay for Rab9 Promoter Activators; Huh7 Rab9 promoter-luciferase reporter, luminescence, 24 h; 2.8% of 320,000 active; Potency, µM (highest dose often 9.22 µM), inactives show at the top dose activation, negative = inhibition, most hits filed as activators; also: % of control where 0% means no effect; nearly all actives have a fitted effect of over 60% in size
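Stable Rab9-luc Huh7, 1500 cells/well, 2 h settle; cmpd in DMSO, 24 h, 37 °C/5% CO2; luciferase reagent 10 min RT; luminescence.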
FLuc modulator: qHTS profiling assay for firefly luciferase inhibitor/activator using purifed enzyme and Km concentrations of substrates (counterscreen for miR-21 project); purified FLuc, Km substrates, luminescence inhibition; Potency, µM (highest dose often 57.5 µM), without a hit: at the highest dose activity change, negative = inhibition, most hits filed as inhibitors; 6.9% of 360,000 active;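 also: plate controls were vehicle for no effect and reference inhibitor for full effect; nearly all actives have a fitted effect of over 55% in size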
Target sequence (P08659 whole entry, looked up): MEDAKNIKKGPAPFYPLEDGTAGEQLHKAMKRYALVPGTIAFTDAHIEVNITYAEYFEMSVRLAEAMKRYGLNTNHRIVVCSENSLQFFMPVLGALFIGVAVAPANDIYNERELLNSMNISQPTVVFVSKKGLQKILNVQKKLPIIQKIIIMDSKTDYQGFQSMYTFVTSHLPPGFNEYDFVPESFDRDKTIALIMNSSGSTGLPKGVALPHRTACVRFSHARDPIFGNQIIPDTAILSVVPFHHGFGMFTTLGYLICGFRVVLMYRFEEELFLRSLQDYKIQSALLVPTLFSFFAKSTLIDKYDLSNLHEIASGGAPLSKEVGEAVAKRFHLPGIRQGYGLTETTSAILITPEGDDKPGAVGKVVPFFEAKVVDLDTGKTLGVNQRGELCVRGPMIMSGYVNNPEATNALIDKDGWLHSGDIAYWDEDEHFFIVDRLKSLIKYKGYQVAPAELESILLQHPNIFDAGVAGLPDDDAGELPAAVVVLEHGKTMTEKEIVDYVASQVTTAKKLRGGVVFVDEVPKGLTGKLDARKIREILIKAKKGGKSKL
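Purified P. pyralis luciferase, 10 nM final, with Km-level 10 uM D-luciferin and 10 uM ATP in 50 mM Tris acetate pH 7.5, 10 mM Mg acetate, 0.01% Tween-20, 0.05% BSA; 6-point qHTS titration about 60 µM downward; luminescence read.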
The depositor's hits bear a star; ? = inconclusive; . = no result given; [ ] = dose if it differs, or a comment. Only some compounds are listed: those with a hit (about 9.4% of all), similar ones and a draw of the others. Calls follow the shape of the dose curve; as a rule, active = well fitted curve in the direction sought with a large enough effect; inconclusive = small, poorly fitted or top-dose-only effect, or another doubt; inactive = no such curve, though single readings can be large; an effect the other way counts as inactive or inconclusive. Potency is read from the fitted curve at half-maximal effect.

SMILES	ELG1 genotoxic	ELG1 repair inh	SMN2 splice enh	NPC1 promoter act	Rab9 promoter act	FLuc modulator
N#C/C(=C\c1ccc(OCc2cccc(C(=O)O)c2)cc1)C(=O)NCc1ccco1	?	?	.	0.35µM*	0.1µM*	30µM*
Cc1nc(N2CCCCC2C)c2c(C)c(C(=O)Nc3ccccc3C(F)(F)F)sc2n1 (configuration not stated)	-10%	?	-31%	0%	1%	-9%
CCOC(=O)c1ccc(N2C=C(C(=O)OC)C(c3ccc(OC)c(O)c3)C(C(=O)OC)=C2)cc1	5%	?	.	1%	1%	17µM*
COc1ccccc1/C=N/N1C(=O)C2C3C=CC(CC3)C2C1=O (configuration not stated)	10%	-16%	-30%	-6%	-3%	?
CC(C)c1ccc(NC(=O)c2cc(Br)ccc2Br)cc1	3%	0%	4%	14%	14%	?
N#CC(C(=O)Nc1cccc(Cl)c1)=C1Nc2ccccc2N1	4%	3%	27%	11%	2%	4%
CN(C)C(=O)c1cc(C(=O)c2ccc(Cl)cc2Cl)c[nH]1	15%	?	.	?	?	15µM*
Cc1ccc(C2(c3noc(CN4CCC(c5ccncc5)CC4)n3)CCCC2)cc1	1%	16µM*	.	-8%	-20%	4%
O=S(=O)(c1ccc(-c2cn3ccccc3n2)cc1)N1CCOCC1	11%	9%	-43%	3%	2%	?
C=CCNC(=O)c1onc(CSc2cc(C)ccc2C)c1C(=O)O	-4%	-2%	32µM*	-4%	-3%	-12%
NS(=O)(=O)c1cc2c(cc1Cl)=NC(CCC(=O)O)=NS=2(=O)O	.	.	-8%[9.22 µM]	.	.	.
O=C(O)c1ccc(N/N=C/c2cc3ccccc3nc2Cl)cc1	?	?	.	1.4µM*	2µM*	0.76µM*
COc1ccc(CNC(=O)C(CCSC)NS(=O)(=O)c2ccc3c(c2)oc(=O)n3C)cc1 (configuration not stated)	.	.	.	.	.	-1%
CCOc1ccc(N=C2NC(=O)S/C2=C\c2ccc(Cl)cc2)cc1	0%	-7%	9%	0%	-3%	2%
CC(=O)Nc1ccc(NC(=O)C(C)Oc2ccc(Cl)cc2Cl)cc1 (configuration not stated)	7%	9%	-9%	1%	-5%	-1%
O=C(CSc1ccsc1[N+](=O)[O-])NCCc1ccc(Cl)cc1	0%	12%	-13%	2%	-8%	-1%
Cc1cccc(OC(C)C(=O)Nc2ncn[nH]2)c1 (configuration not stated)	.	.	.	.	.	-3%
Cc1nc(-c2cccc(NC(=O)c3cccc(S(=O)(=O)N4CCCC4)c3)c2)cs1	-10%	18µM*	.	2%	-3%	?
COC(=O)CN(C)C(=O)c1ccc2nc(Cc3cccc(Cl)c3)oc2c1	?	?	.	2.8µM*	3.5µM*	24µM*
O=C(N/N=C/c1ccc(Br)cc1)c1ccc(F)cc1	?	?	13µM*	?	24%	6µM*
Cc1ccc2oc3c(c(=O)c2c1)C(c1cccc(O)c1)N(c1ccccn1)C3=O (configuration not stated)	-32%	16µM*	-43%	-2%	-2%	1%
COC(=O)c1c(C)nc(C)c(C(=O)OC)c1-c1cccs1	-3%	-3%	.	-5%	-17%	-1%
CCCc1nc2oc3ccccc3c(=O)c2c(=O)n1-c1ccc(C)cc1	?	?	.	17%	?	-28%
O=c1[nH]cnc2sc(-c3ccccc3)cc12	19%	?	16%	20%	?	15µM*
NNC(=O)c1cccc(COc2ccccc2Br)c1	?	?	13µM*	0.35µM*	0.89µM*	7.6µM*
SMILES	ELG1 genotoxic	ELG1 repair inh	SMN2 splice enh	NPC1 promoter act	Rab9 promoter act	FLuc modulator
CCN1CCN(C(=O)CN2C(=O)c3ccccc3S2(=O)=O)CC1	?	?	.	?	2.5µM*	?
OC[C@H](CCc1c[nH]c2ccccc12)c1c[nH]c2ccccc12	.	.	-24%[9.22 µM]	.	.	.
COc1ccc2nc(SCC(=O)Nc3ccc4[nH]c(=O)[nH]c4c3)[nH]c2c1	-2%	5%	.	1%	-2%	15µM*
CCCCS(=O)(=O)N1CCc2nc(-c3ccc(OC)cc3C)c3c(c2C1)CO[C@@H](c1ccccc1)C3	.	.	0%[9.22 µM]	.	.	.
Cc1cc(O)c(-c2ccnc3cc(-c4ccccc4)nn23)cc1Cl	.	.	2%	.	.	-6%
CCOC(=O)c1ccc2ncc(C(=O)OCC)c(Nc3ccc(N4CCOCC4)cc3)c2c1	-14%	10µM*	-49%	-1%	-3%	-2%
N#Cc1c(NC(=O)c2ccc([N+](=O)[O-])o2)sc2c1CCC2	?	?	.	1.6µM*	1.6µM*	4.8µM*
Cc1ccc(Sc2cnc3ccccc3n2)cc1	2.6µM*	?	?	?	3.5µM*	6.7µM*
Cc1ccccc1NS(=O)(=O)c1cccc(-c2nnc(-c3ccccc3)o2)c1	-5%	?	-10%	-5%	-4%	-1%
O=c1cnc2cnc(Oc3ccccc3)nc2n1CCc1ccccc1	.	.	-3%	.	.	.
CNS(=O)(=O)c1cn(CC(=O)N2CCN(c3ccccc3F)CC2)cc1S(=O)(=O)NC	.	.	.	.	.	2%
O=C(Nc1ccccc1C(=O)OCc1cc(=O)n2nc(C3CC3)sc2n1)c1cccc(F)c1	.	.	.	.	.	-1%
COc1ccc(CNCC(O)(c2ccccc2)c2ccccc2)cc1	-5%	-8%	.	3%	-7%	-2%
O=C(O)c1cccc(-n2c(O)c(C=C3N=c4ccccc4=N3)sc2=S)c1	-9%	-30%	.	-7%	-4%	13µM*
O=C(Nc1ccc(OCC(=O)N2CCC(Cc3ccccc3)CC2)cc1)c1ccco1	-1%	?	-12%	2%	-6%	27µM*
O=C(NCCCc1ccccc1)c1ccc(F)cc1	?	?	.	?	1.8µM*	24µM*
O=C(OCc1csc(-c2ccccc2)n1)c1ccccc1O	?	?	20%	27%	4µM*	6µM*
CC(N)CCCP(=O)(O)O (configuration not stated)	.	.	-2%	.	.	.
O=C(N/N=C/c1ccc(-c2ccccc2[N+](=O)[O-])o1)c1cccnc1	0%	14%	6%	14%	1%	?
CSC1=NS(=O)(=O)c2c(C)nn(C)c2S1	4%	-2%	.	-6%	-3%	?
CCCOC(=O)CSc1nnc(-c2ccccc2)o1	.	.	.	.	.	-10%
Cc1cccc(-n2ncc3c(NCc4ccccc4)ncnc32)c1	18µM*	?	10µM*	-16%	-4%	-17%
COc1ccccc1Nc1nn2c(=O)c3ccc(C(=O)NC4CCCCC4)cc3nc2s1	.	.	.	.	.	-7%
CN(C(=O)c1cc2c(=O)oc3ccccc3c2s1)c1ccc(F)cc1	.	.	1%	.	.	-5%
CCC(C)NC(=O)c1cc2cc3ccc(OC)cc3nc2s1 (configuration not stated)	?	?	13µM*	0.56µM*	0.35µM*	3µM*

Source: PubChem BioAssay
